Consider eight compounds from PubChem BioAssay (Tox21).

Results filed as inconclusive are left out. Where a structure was tested more than once in an assay, its records may differ in their call. Values without a mark were called inactive. Calls of active or inactive are those of the source. Unless noted, the call rests on the fitted dose curve; in most records, active means well fitted curve in the direction sought with a large enough effect in the repeat runs; inconclusive means weak or mixed curves; inactive means no such curve, though single readings can be large; an effect the other way counts as inactive or inconclusive.

A short description of test [1]: qHTS assay to identify aromatase inhibitors - cell viability counter screen (AID 743084;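 further: cells stimulated with testosterone during compound exposure; nearly all actives have a fitted effect of over 55% in size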; further: potency means the concentration at half of the fitted maximal effect). (Quantitative high-throughput screening tests each substance at several concentrations.)
The target in test [2] is Aryl hydrocarbon receptor (Homo sapiens) (UniProt P35869). Nature of the test: qHTS assay to identify small molecule that activate the aryl hydrocarbon receptor (AhR) signaling pathway (AID 743085).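 Further: HG2L7.5c1 human HepG2 liver cells with stably integrated DRE-driven firefly reporter; series mostly up to about 70 µM; nearly all actives have a fitted effect of over 15% in size.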 The gist of the method:
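HepG2 cells (HG2L7.5c1) stably carrying a firefly luciferase reporter driven by 20 dioxin responsive elements were exposed to compound for 24 h at 37C after a 5 h settling period; luminescence rise (ONE-Glo) indicated activation.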

The nature of test [3]: qHTS assay to identify small molecule that activate the aryl hydrocarbon receptor (AhR) signaling pathway - cell viability counter screen (AID 743086). Further: nearly all actives have a fitted effect of over 45% in size. Further: potency means the concentration at half of the fitted maximal effect.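 On viability change, negative = cytotoxic: HepG2 liver cells carrying the AhR DRE luciferase reporter; series mostly up to about 70 µM.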 A digest of the protocol:
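HepG2-AhR-luc (HG2L7.5c1) cells, 4000/well, were preincubated 5 h at 37C, exposed to compound in qHTS format for 24 hr at 37C, then given CellTiter-Fluor for 30 min; viability was read as fluorescence in the reporter wells.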

Test [4] concerns the target Peroxisome proliferator-activated receptor gamma (Homo sapiens) (UniProt P37231). Nature of the test: qHTS assay to identify small molecule agonists of the peroxisome proliferator-activated receptor gamma (PPARg) signaling pathway (AID 743094; active means well fitted activation curve with a large enough effect in the signal ratio in the repeat runs, not every such curve was filed as active; the % refers to the signal ratio). A digest of the protocol:
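Following 5 h plating at 37C, PPARg-bla HEK293H cells receive compound or DMSO for 17 h; fluorescence intensity is recorded after LiveBLAzer B/G loading for 1 h at room temperature.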

Test [5] has the same target. The test is described as follows: qHTS assay to identify small molecule antagonists of the peroxisome proliferator-activated receptor gamma (PPARg) signaling pathway (AID 743191; calls by dose curve; further: series mostly up to about 63 µM; nearly all actives have a fitted effect of over 30% in size). A digest of the protocol:
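GeneBLAzer PPARg UAS-bla HEK293H cells carrying a UAS-driven beta-lactamase reporter were plated at 3000 cells/well, preincubated 5 h at 37C, then given compound for 17 h at 37C; LiveBLAzer B/G FRET substrate was read after 1 h at room temperature.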

A short description of test [6]: qHTS assay to identify small molecule antagonists of the peroxisome proliferator-activated receptor gamma (PPARg) signaling pathway - cell viability counter screen (AID 743194). Further: nearly all actives have a fitted effect of over 55% in size. A digest of the protocol: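 PPARg-UAS-bla HEK293H cells were plated, rested 5 h at 37 C, then treated with compounds plus rosiglitazone (50 nM final) for 17 h at 37 C; viability was then read by CellTiter-Glo luminescence after 30 min at room temperature.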

Test [7] is described as follows: qHTS assay for small molecule agonists of the antioxidant response element (ARE) signaling pathway (AID 743202; active means well fitted activation curve with a large enough effect in the signal ratio in the repeat runs, not every such curve was filed as active; the % refers to the signal ratio). A digest of the protocol:
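Compounds delivered in DMSO to ARE-bla HepG2 cells (2,000 cells/well, pre-incubated 5 h) and left 16 h at 37 C. LiveBLAzer B/G FRET substrate then added for 2 h at RT before fluorescence reading.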

Test [8] in a line: qHTS assay for small molecule agonists of the antioxidant response element (ARE) signaling pathway - cell viability counter screen (AID 743203; calls by dose curve; further: nearly all actives have a fitted effect of over 55% in size). The gist of the method: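 Compounds in DMSO were pinned onto ARE-bla HepG2 cells plated 5 hrs earlier at 2,000 cells/well. Sixteen hours later at 37C/5% CO2, CellTiter-Glo was added and luminescence measured after 30 min at room temperature.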

Test [9] in a line: qHTS assay for small molecule activators of the heat shock response signaling pathway - cell viability counter screen (AID 743209). Further: nearly all actives have a fitted effect of over 50% in size. The gist of the method:
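Counter screen for cytotoxicity in HeLa HSE-bla reporter cells. Treatment was 5 h at 37 C; viability was detected by luminescent ATP assay (CellTiter-Glo) in the same wells as the beta-lactamase read.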

Test [10] is described as follows: qHTS assay for small molecule activators of the heat shock response signaling pathway (AID 743210; active means well fitted activation curve with a large enough effect in the signal ratio in the repeat runs, with a control signal flat, not every such curve was filed as active; the % refers to the signal ratio;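 further: HeLa cells with beta-lactamase reporter driven by heat shock elements; series mostly up to about 63 µM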). The gist of the method:
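Reporter gene assay: HeLa cells stably bearing an HSE-bla construct, compound treatment 5 h at 37 C, LiveBLAzer substrate 2.5 h at RT, fluorescence intensity.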

A short description of test [11]: qHTS assay to identify small molecule agonists of the peroxisome proliferator-activated receptor delta (PPARd) signaling pathway - cell viability counter screen (AID 743211). Further: nearly all actives have a fitted effect of over 55% in size. The gist of the method:
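PPARd-bla HEK293H cells (UAS-beta-lactamase reporter) were treated with compounds for 17 h at 37 C. Viability was then read in the same wells by CellTiter-Glo luminescence after 30 min at room temperature.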

Test [12] concerns the target Peroxisome proliferator-activated receptor delta (Homo sapiens) (UniProt Q03181). The test is described as follows: qHTS assay to identify small molecule agonists of the peroxisome proliferator-activated receptor delta (PPARd) signaling pathway (AID 743212; calls by dose curve). The gist of the method:
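A PPARd-bla HEK293H line with beta-lactamase under an Upstream Activator Sequence is treated with compounds at 37 C. Substrate loading for 2 h at room temperature precedes the fluorescence measurement.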

Test [13] can be described thus: qHTS assay to identify small molecule antagonists of the peroxisome proliferator-activated receptor delta (PPARd) signaling pathway - cell viability counter screen (AID 743213). Further: nearly all actives have a fitted effect of over 50% in size. A digest of the protocol:
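Luminescence from CellTiter-Glo, added after the bla read and incubated 30 min at room temperature, gives viability of HEK293H PPARd-bla cells exposed to compounds for 17 h at 37 C with 300 nM L165041.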

Test [14] concerns the target Peroxisome proliferator-activated receptor delta (Homo sapiens) (UniProt Q03181). The test is described as follows: qHTS assay to identify small molecule antagonists of the peroxisome proliferator-activated receptor delta (PPARd) signaling pathway (AID 743215; active means well fitted inhibition curve with a large enough effect in the signal ratio in the repeat runs, not every such curve was filed as active; the % refers to the signal ratio;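 further: cells stimulated with agonist L165041 at 300 nM final during compound exposure; series mostly up to about 62 µM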). A digest of the protocol: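 With L165041 present at 300 nM final, compounds were incubated 17 h at 37 C on PPARd UAS-bla HEK293H cells. A FRET-based beta-lactamase substrate was then applied for 2 h at room temperature and fluorescence intensity recorded.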

For test [15], the target named is Bile acid receptor (Homo sapiens) (UniProt Q96RI1). The test is described as follows: qHTS assay to identify small molecule antagonists of the farnesoid-X-receptor (FXR) signaling pathway (AID 743217; active means well fitted inhibition curve with a large enough effect in the signal ratio in the repeat runs, not every such curve was filed as active; the % refers to the signal ratio). The gist of the method:
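In this cell-based antagonist screen, inhibition of CDCA-driven (50 uM final) UAS-beta-lactamase expression in HEK 293T cells was measured by FRET fluorescence following 16 h compound exposure at 37 °C.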

A short description of test [16]: qHTS assay to identify small molecule agonists of the farnesoid-X-receptor (FXR) signaling pathway - cell viability counter screen (AID 743218). Further: nearly all actives have a fitted effect of over 45% in size. The gist of the method:
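After 16 h at 37 C with test compounds, FXR-bla HEK 293T cells were given LiveBLAzer B/G substrate for 2 h at RT and then CellTiter-Glo; luminescence was taken after 30 min.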

Test [17] has as its target Bile acid receptor (Homo sapiens) (UniProt Q96RI1). The test is described as follows: qHTS assay to identify small molecule agonists of the farnesoid-X-receptor (FXR) signaling pathway (AID 743220; active means well fitted activation curve with a large enough effect in the signal ratio in the repeat runs, not every such curve was filed as active; the % refers to the signal ratio). The gist of the method:
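Beta-lactamase reporter under UAS control in GeneBLAzer FXR HEK 293T cells (5000/well) measured with LiveBLAzer FRET substrate after 2 h at room temperature. Compound exposure lasted 16 h at 37C.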

Test [18] in a line: qHTS assay to identify small molecule antagonists of the farnesoid-X-receptor (FXR) signaling pathway - cell viability counter screen (AID 743221; active means well fitted cell-killing curve with a large enough effect in the repeat runs, not every such curve was filed as active; further: nearly all actives have a fitted effect of over 50% in size). The gist of the method: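 FXR-UAS-bla HEK 293T cells were treated with test compounds plus chenodeoxycholic acid (50 uM final) for 16 h at 37 C. Cell viability in the same wells was then read as CellTiter-Glo luminescence after 30 min at room temperature.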

Test [19] addresses Vitamin D3 receptor (Homo sapiens) (UniProt P11473). The test is described as follows: qHTS assay to identify small molecule agonists of the vitamin D receptor (VDR) signaling pathway (AID 743222; calls by dose curve). A digest of the protocol: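 VDR-bla cells were seeded, left 4 h, treated with compounds in DMSO for 16 h, incubated 2 h at RT with B/G FRET substrate, and read for fluorescence.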

Test [20] has the same target. Nature of the test: qHTS assay to identify small molecule antagonists of the vitamin D receptor (VDR) signaling pathway (AID 743223; active means well fitted inhibition curve with a large enough effect in the signal ratio in the repeat runs, not every such curve was filed as active; the % refers to the signal ratio). A digest of the protocol: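 VDR-bla cells were plated, incubated 4 h at 37C, then given compound and 1alpha,25-dihydroxyvitamin D3 (3 nM final). After 16 h at 37C, LiveBLAzer B/G FRET substrate was added for 2 h at room temperature and fluorescence read.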
On the % scale 0 is the no-effect control and ±100 the full control effect.

Chain of Peroxisome proliferator-activated receptor delta (Homo sapiens) (Q03181 whole entry, looked up): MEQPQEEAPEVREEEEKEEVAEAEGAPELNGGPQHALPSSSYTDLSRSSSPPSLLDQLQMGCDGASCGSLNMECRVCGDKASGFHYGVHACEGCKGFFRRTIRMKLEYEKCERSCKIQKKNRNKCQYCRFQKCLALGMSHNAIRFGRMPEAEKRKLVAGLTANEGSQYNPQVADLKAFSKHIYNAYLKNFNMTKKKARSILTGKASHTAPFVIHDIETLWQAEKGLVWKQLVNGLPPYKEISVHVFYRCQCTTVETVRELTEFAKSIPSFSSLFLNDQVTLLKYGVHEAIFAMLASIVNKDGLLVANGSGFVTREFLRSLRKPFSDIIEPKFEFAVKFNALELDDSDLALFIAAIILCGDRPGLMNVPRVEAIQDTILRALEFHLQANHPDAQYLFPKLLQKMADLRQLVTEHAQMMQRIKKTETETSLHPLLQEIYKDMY
Chain of Aryl hydrocarbon receptor (Homo sapiens) (P35869 whole entry, looked up): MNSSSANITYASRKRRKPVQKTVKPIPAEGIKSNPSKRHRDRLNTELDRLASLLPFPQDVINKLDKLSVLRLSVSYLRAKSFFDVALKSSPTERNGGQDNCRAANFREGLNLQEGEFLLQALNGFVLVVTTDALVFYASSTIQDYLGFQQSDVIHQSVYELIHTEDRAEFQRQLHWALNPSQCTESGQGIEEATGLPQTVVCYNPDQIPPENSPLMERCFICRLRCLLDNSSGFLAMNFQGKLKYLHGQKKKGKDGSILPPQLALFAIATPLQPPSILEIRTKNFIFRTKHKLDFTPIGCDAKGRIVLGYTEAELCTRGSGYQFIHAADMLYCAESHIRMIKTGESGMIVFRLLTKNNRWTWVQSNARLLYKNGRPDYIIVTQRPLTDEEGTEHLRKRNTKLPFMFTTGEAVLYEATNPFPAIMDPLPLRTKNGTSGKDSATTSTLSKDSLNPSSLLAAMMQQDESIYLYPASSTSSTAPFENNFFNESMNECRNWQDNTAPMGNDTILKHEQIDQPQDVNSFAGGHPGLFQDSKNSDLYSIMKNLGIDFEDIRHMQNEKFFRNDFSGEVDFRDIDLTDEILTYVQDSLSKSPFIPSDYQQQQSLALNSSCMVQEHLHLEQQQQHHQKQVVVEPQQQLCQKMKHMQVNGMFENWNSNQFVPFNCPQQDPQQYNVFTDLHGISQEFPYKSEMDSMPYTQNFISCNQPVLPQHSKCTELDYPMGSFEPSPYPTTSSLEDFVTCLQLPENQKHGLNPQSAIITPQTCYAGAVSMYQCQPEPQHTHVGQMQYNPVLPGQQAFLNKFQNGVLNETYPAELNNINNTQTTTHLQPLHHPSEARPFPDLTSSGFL
Chain of Vitamin D3 receptor (Homo sapiens) (P11473 whole entry, looked up): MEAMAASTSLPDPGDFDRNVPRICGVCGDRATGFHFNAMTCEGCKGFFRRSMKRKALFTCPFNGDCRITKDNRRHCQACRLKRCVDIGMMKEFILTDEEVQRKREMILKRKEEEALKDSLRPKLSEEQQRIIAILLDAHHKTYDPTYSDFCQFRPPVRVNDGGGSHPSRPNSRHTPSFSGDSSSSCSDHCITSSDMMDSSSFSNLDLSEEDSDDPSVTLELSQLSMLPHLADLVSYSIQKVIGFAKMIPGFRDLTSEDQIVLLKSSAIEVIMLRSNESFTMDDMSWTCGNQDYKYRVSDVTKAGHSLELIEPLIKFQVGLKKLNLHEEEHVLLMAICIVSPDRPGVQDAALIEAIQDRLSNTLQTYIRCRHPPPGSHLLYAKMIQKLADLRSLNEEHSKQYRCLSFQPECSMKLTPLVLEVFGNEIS
Chain of Bile acid receptor (Homo sapiens) (Q96RI1 whole entry, looked up): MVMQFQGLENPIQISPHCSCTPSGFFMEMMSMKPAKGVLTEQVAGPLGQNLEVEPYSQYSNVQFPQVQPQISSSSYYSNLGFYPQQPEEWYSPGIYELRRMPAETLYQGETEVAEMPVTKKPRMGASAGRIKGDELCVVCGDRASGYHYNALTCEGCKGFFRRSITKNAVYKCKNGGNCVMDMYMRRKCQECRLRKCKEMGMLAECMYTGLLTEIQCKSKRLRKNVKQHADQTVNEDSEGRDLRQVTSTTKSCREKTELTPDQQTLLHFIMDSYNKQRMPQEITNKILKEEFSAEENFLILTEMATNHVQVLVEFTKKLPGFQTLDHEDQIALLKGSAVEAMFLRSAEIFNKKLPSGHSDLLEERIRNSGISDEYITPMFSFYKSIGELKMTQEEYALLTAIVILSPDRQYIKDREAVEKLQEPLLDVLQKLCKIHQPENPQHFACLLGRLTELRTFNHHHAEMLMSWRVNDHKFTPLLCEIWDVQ
Chain of Peroxisome proliferator-activated receptor gamma (Homo sapiens) (P37231 whole entry, looked up): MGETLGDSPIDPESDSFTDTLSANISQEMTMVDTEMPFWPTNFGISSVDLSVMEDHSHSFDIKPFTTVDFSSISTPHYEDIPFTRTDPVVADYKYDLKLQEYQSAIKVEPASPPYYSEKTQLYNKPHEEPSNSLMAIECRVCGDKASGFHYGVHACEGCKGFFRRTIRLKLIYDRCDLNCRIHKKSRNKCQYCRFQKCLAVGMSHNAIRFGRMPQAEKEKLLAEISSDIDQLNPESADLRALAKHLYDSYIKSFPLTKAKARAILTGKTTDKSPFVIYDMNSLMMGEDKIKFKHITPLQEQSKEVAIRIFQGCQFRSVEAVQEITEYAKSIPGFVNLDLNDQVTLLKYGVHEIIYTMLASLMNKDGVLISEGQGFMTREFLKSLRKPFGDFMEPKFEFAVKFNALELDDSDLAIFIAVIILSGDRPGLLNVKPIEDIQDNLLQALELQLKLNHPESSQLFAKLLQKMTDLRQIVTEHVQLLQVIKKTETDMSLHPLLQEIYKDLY

For the compound `CCCCCCCCS`, the Potency entry in test [1], in test [2], in [3], in [4], in [5] and in test [6] was “inactive” each time. Also, the Potency result in test [7], in test [8], in test [11], in test [12], in test [13] and in test [16] was “inactive” throughout. The Potency entry in [18] was “inactive”. In addition, the compound was called inactive in test [9], in test [10], in test [14], in test [15], in test [17] and in [19]. Further, the outcome in test [20] was inactive.
On to `N#C[C@@H]1CC(F)(F)CN1C(=O)CNC1CC2CCC(C1)N2c1ncccn1` (some centres undefined), for which the Potency result in [1], in [2], in [3], in test [4], in test [5] and in [6] was “inactive” throughout. Moreover, the Potency entry in test [7], in test [8], in [11], in test [12], in test [13] and in test [16] was “inactive” each time. Also, the Potency entry in test [18] was “inactive”. For the same compound, the outcome in [9], in [14], in test [15] and in test [17] was inactive.
In the case of `CCCC(=O)OCCC(C)C`, the Potency result in [1], in [2], in test [3], in test [4], in [5] and in test [6] was “inactive” in each case. Further, the Potency result in test [7], in test [8], in test [12], in test [16] and in test [18] was “inactive” each time. Besides, the compound was called inactive in test [9], in [10], in [14], in test [15] and in test [17].
For `CC(C)Cc1nccs1`, the Potency entry in test [1], in test [2], in test [3], in [4], in [5] and in test [6] was “inactive” in each case. In addition, the Potency result in [7], in test [8], in test [11], in test [13], in test [16] and in test [18] was “inactive” throughout. Further, the outcome in test [9], in [10], in test [14], in [15], in test [17] and in [19] was inactive. In test [20], the result was inactive.
Take `C=CC(C)CCC=C(C)C` (centres undefined): the Potency result in test [1], in test [2], in [3], in test [4], in test [5] and in test [6] was “inactive” throughout. Moreover, the Potency entry in test [7], in test [8], in test [11], in test [16] and in test [18] was “inactive” each time. Moreover, the result in [9], in test [10], in [19] and in [20] was inactive.
Turning to `OCCOc1cccc(OCCO)c1`, the Potency result in [1], in test [2], in [3], in test [4], in test [5] and in test [6] was “inactive” throughout. Further, the Potency entry in test [7], in test [8], in test [11], in test [13], in test [16] and in test [18] was “inactive” throughout. The outcome in test [9], in test [14] and in test [19] was inactive.
With `CC1=CC(=C(c2ccc(N)cc2)c2ccc(N)cc2)C=CC1=N`, the results for the Potency in test [1] and in test [3] were 11.9 µM (active) and 18.8 µM (active), respectively. In addition, in test [2], the Potency entry was “inactive”. Besides, the viability change, negative = cytotoxic was -14.7% [at 8.47 µM] in [3], -12.3% [at 8.36 µM] in [8], -32.9% [at 6.26 µM] in test [13] and -22.2% [at 5.95 µM] in test [16]. In addition, the activation was -4.84% [at 7.08 µM] in [4], -0.545% [at 5.95 µM] in test [10], -0.0637% [at 5.95 µM] in [12] and -2.54% [at 6.01 µM] in test [19]. For the same compound, the activity change, negative = cytotoxicity is -29.3% [at 5.95 µM] in test [6], -5.14% [at 5.95 µM] in [9] and -5.62% [at 5.95 µM] in [18]. In addition, the ratio activity, negative = inhibition in test [14] is -10.9% [at 6.26 µM].
For the compound `Nc1ncnc2c1ncn2[C@@H]1O[C@H](CO)[C@@H](O)[C@H]1O`, the Potency entry in [1], in test [2], in [3], in [4], in [5] and in test [6] was “inactive” in each case. Moreover, the Potency result in test [8], in test [11], in test [13], in test [16] and in test [18] was “inactive” each time. Further, the outcome in test [9], in test [10], in [15], in [17], in test [19] and in [20] was inactive.
